In the library only some 1.4% were active in any assay of this set; here they are far more common.
PINK1 expr mod: changes PINK1 expression; actives 0.2% (n = 410,000); Potency, µM (doses to about 76.6 µM), without a hit: at the top dose activation (PINK1 increase), usual class: activators; PINK1 immunofluorescence, high-content cytometry, 24 h; active means well fitted activation curve with a large enough effect; inconclusive means small, poorly fitted or top-dose-only effect; cell line not stated here; further: potency means the concentration at half of the fitted maximal effect; % of control where 0% means no effect; nearly all actives have a fitted effect of over 65% in size
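Compound titrations (5 concentrations, 24 h) on a stable cell line; DMSO and CCCP controls. Endpoint: fixed-cell PINK1 immunofluorescence with mitochondrial, cell and nuclear markers, scanned by microplate cytometer.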
p53 reactivator: mutant p53 re-activation in reporter cells; AID 504706; actives 0.063% (n = 320,000); Potency, µM (series often up to 92.2 µM), for the others: at the highest dose activity change, positive = activation, usual class: activators; H1299 p53-A138V BP100-luciferase reporter, luminescence, 24 h; further: potency means the concentration at half of the fitted maximal effect; % of control where 0% means no effect; nearly all actives have a fitted effect of over 45% in size
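p53-null H1299 cells stably carrying temperature-sensitive p53-A138V and a BP100-luciferase reporter were pinned with compounds (4-point, 1:5 series) and held 24 hrs at 37 deg C. Luminescence was read 10 min after detection reagent.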
S-ASM inh: blocks human secretory acid sphingomyelinase; P17405; actives 0.006% (n = 340,000); placental ASM, HMU-PC fluorogenic substrate, 60 min; Potency, µM (series often up to 57.5 µM), for the others: top-dose activity change, negative = inhibition, actives largely listed as inhibitors; further: potency means the concentration at half of the fitted maximal effect
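HMU-PC0 cleavage (9 uM final) by human placental ASM, 60 min at 37 °C following 10 min compound exposure at RT; stopped at pH 10, fluorescence Ex 386/Em 447 nm.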
MmCpn inh: blocks the Methanococcus maripaludis chaperonin Mm-Cpn; purified Mm-Cpn ATPase, ADP Transcreener TR-FRET; AID 504842; Potency, µM (series often up to 76.9 µM), for the others: at the highest dose activity, negative = inhibition, actives largely listed as inhibitors; actives 0.031% (n = 330,000); further: potency means the concentration at half of the fitted maximal effect; on the % scale 0 is the no-effect control and ±100 the full control effect; nearly all actives have a fitted effect of over 80% in size
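TR-FRET (320 nm excitation; 590 and 665 nm emission) reports ADP made from 10 uM ATP by 25 nM enzyme; compounds were preincubated 10 min, reaction run 30 min, both at 37°C.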
ALOX12 inh: inhibitors of human 12S-lipoxygenase ALOX12 | purified 12hLO, xylenol orange hydroperoxide absorbance | AID 1671190 | actives 1.1% (n = 580,000) | P18054 | Potency, µM (top dose mostly 108 µM), without a hit: at the highest dose activity change, negative = inhibition, usual class: inhibitors; further: potency means the concentration at half of the fitted maximal effect; on the % scale 0 is the no-effect control and ±100 the full control effect
Target sequence (P18054 whole entry, looked up): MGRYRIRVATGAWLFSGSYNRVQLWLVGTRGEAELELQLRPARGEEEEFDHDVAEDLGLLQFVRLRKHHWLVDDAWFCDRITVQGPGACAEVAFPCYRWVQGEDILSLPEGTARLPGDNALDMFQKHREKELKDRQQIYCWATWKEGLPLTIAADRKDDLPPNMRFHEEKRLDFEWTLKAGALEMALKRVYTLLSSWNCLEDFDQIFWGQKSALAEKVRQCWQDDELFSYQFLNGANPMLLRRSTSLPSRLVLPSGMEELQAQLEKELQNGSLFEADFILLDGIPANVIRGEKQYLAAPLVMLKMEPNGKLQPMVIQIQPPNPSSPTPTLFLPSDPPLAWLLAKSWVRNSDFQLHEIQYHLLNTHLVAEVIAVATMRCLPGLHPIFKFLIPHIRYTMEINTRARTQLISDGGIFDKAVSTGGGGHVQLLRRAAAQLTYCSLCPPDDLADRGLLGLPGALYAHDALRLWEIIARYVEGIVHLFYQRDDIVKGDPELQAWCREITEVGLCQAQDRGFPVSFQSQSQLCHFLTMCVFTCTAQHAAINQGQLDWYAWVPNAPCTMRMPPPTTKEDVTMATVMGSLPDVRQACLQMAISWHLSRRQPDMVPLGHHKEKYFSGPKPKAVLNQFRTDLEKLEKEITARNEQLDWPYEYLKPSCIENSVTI
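Hydroperoxide product was detected by ferrous iron/xylenol orange as the 573 to 405 nm absorbance ratio. Arachidonic acid at 40 uM (final) was turned over for 30 min at room temperature by 150 nM human 12hLO, pH 7.0 Hepes buffer, after 15 min compound preincubation.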
CCT chaperon mod: changes cytosolic chaperonin activity; purified chaperonin ATPase assay, HTRF ADP detection, 30 min; activity change, % (concentration not given with the values), hits read low; actives 0.3% (n = 360,000); AID 651819; in the data active means activity change below about -30%; further: on the % scale 0 is the no-effect control and ±100 the full control effect
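Nucleotide hydrolysis assay: TRiC at 20–40 nM final (set by batch activity) with 10 uM ATP, 30 min at 37 °C, in presence of 76 uM compound. Detection by competitive ADP HTRF, 30 min ambient.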
The depositor's hits bear a star; i = inactive; ? = inconclusive; · = no result shown; ! = not confirmed by another sample; [ ] = dose if it differs, or a comment. Unless noted, the call rests on the fitted dose curve; in most records, active means well fitted curve in the direction sought with a large enough effect; inconclusive means small, poorly fitted or top-dose-only effect, or another doubt; inactive means no such curve, though single readings can be large; an effect the other way counts as inactive or inconclusive.

SMILES	PINK1 expr mod	p53 reactivator	S-ASM inh	MmCpn inh	ALOX12 inh	CCT chaperon mod
CCn1c(=O)c(N2CCC(NC(=O)Nc3cccc(C)c3)CC2)nc2ccccc21	·	·	·	·	5.0%	·
Cc1ccccc1NC(=O)C(C#N)=C1CCCC1	·	·	·	·	2.8%	·
O=C(CCCN1C(=O)/C(=C/c2ccccc2Cl)SC1=S)NCCCN1CCOCC1	10.2%	-1.5%	-11.8%	-3.2%	-4.3%	-3.6
CCOC(=O)c1cnc(SC)nc1Sc1ccccc1Cl	18.1%	1.1%	-7.0%	0.8%	15.6%	1.3
CCc1noc(-c2ccn3c(CNC(=O)c4cccc(Cl)c4)nnc3c2)n1	·	·	·	·	33.6%	·
Cc1ccc(C)c(-c2[nH]c3ccccc3c2C=O)c1	·	·	·	·	-10.1%	·
Cc1cc(NC(=O)CSc2ccc3nnc(-c4ccc(Cl)cc4)n3n2)no1	7.0%[38.3 µM]	-3.2%	-2.4%	-1.0%	?	1.5
CC(C)(C)NC(=O)C(c1ccco1)N(C(=O)Cn1nnc(-c2ccc(F)cc2)n1)c1cccc(F)c1 (centres undefined)	12.6µM*	16.6%	-3.9%	0.5%	-1.4%	-1.3
Cc1ccc2[nH]c(C(=O)NCc3ccco3)cc2c1	·	·	·	·	-9.3%	·
COC(=O)[C@@H]1Cc2ncn(C)c2CN1S(=O)(=O)c1ccc(F)cc1	·	·	·	·	56.2µM*	·
O=C(Cc1ccsc1)N1CCC(c2nc3c(nnn3Cc3c(F)cccc3Cl)c(=O)[nH]2)CC1	·	·	·	·	-24.3%	·
CCN(CC)C1CCN(C(=O)c2ccc3nc(Cc4ccc(OC)cc4)oc3c2)C1 (centres undefined)	-0.9%	7.0%	3.4%	0.4%	-28.2%	-68.5*
COc1ccccc1C(C)NC(=O)CN1CCN(c2ccc([N+](=O)[O-])c3cnccc23)CC1 (centres undefined)	·	·	·	·	11.2µM*	·
CC12CCC(C1)C(C)(C)C2O (centres undefined)	·	·	·	·	18.3%[176 µM]	·
CN(C)CCOC(c1ccc(Cl)cc1)c1ccccn1 (centres undefined)	2.0%	-2.5%	3.8%	0.3%	19.0%	-51.1*!
O=C(Nc1cccc(Cl)c1)Nc1nnc(-c2ccncc2)s1	7.08µM*	3.2%	138.3%	-1.1%	?	0.3
CCOc1cccc(-c2cc(C(=O)O)c3ccc(C)c(C)c3n2)c1	·	·	·	·	39.8µM*	·
COc1ccc(-c2c(-c3ccccc3OC)sc3ccccc23)cc1OC	-0.1%	·	-4.5%	35.5µM*	3.3%	1.6
O=C(Nc1ccc2c(c1)OCCO2)N1CCC(NS(=O)(=O)c2ccc(Cl)cc2)CC1	·	·	·	·	-28.5%	·
CCOC(=O)C1CCN(S(=O)(=O)c2ccc(C(C)=O)cc2)CC1	11.2µM*	-4.1%	1.1%	1.6%	12.4%	-0.5
COc1ccc(S(=O)(=O)N2CCN(CCNC(=O)COc3ccc(C(C)C)cc3)CC2)cc1	·	·	·	·	35.5µM*	·
Cc1ccsc1C(=O)N1CCN(S(=O)(=O)c2cccs2)CC1	-2.5%	-4.4%	-0.8%	0.7%	i	1.7
O=[N+]([O-])c1ccc(CN2CCN(c3ccc4ccccc4n3)CC2)cc1	2.2%	3.1%	-0.2%	-4.1%	50.1µM*	-3.2
Cc1ccccc1C(C)NC(=O)CN1CCN(c2ccc([N+](=O)[O-])c3cnccc23)CC1 (centres undefined)	·	·	·	·	-8.0%	·
Cc1ccccc1Cc1sc(N)nc1C	·	·	·	·	14.1µM*	·
SMILES	PINK1 expr mod	p53 reactivator	S-ASM inh	MmCpn inh	ALOX12 inh	CCT chaperon mod
CCC(c1nc2ccccc2[nH]1)N(C(=O)Cc1cc(OC)cc(OC)c1)c1ccc(N2CCOCC2)cc1 (centres undefined)	1.6%	·	·	·	1.2%	-2.5
COc1ccc(CN2C(=O)C(n3c(C)ccc3C)c3cc(OC(F)(F)F)ccc32)cc1 (centres undefined)	·	·	·	·	39.8µM*	·
Cc1ccc(S(=O)(=O)NC2CC2)cc1C(=O)N1CCN(c2ccccc2O)CC1	·	·	·	·	-21.9%	·
c1ccc(CNc2ncncc2-c2ccc3c(c2)OCO3)cc1	5.4%	·	·	·	25.1µM*	·
Fc1cccc(CSc2ccc3nnc(-c4cccnc4)n3n2)c1	-0.1%	-2.0%	-1.2%	-0.6%	-9.8%	-30.3*
O=C1CCCC(O)=C1Sc1cc(Cl)c(Cl)cc1Cl	6.3%	·	9.5%	·	39.8µM*	-2.0
COC(=O)[C@H](CC(C)C)N(Cc1cn(CC2CCCCC2)nn1)S(=O)(=O)c1ccccc1Br	·	·	·	·	5.62µM*	·
COc1ccc(CNC(=O)Cn2c(=O)c3c(ncn3C3CCCC3)n(Cc3ccccc3)c2=O)cc1	·	·	·	·	-9.8%	·
CCOC(=O)c1c(CSC(=N)N)n(-c2ccc(Br)cc2)c2cc(Br)c(OC(C)=O)cc12	-5.7%	-26.9%	-13.5%	0.2%	-11.6%	-0.5
Cc1nn(-c2ccc(F)cc2)c2nc(N)c(C#N)c(-c3ccc(O)c(O)c3)c12	?	2.1%	3.4%	-1.5%	?	1.5
CCN=C(N/N=C/c1ccc([N+](=O)[O-])cc1)SC	-3.3%	1.7%	1.5%	2.4%	31.6µM*	-1.2
S=C(Nc1ccccc1)Nc1ccccn1	0.9%	·	·	·	?	0.8
Cc1ccc(CNC(=O)c2nccnc2N)cc1	·	·	·	·	14.7%	·
CCCN(CCC)C(=O)c1cc2sc3ccccc3c2s1	·	·	·	·	5.01µM*	·
Cc1nn2c(c1-c1ccnn1C(C)C)N(C(=O)C(C)C)CCC2	·	·	·	·	2.8%[176 µM]	·
O=C(Nc1cccc(C(F)(F)F)c1)C1C(c2ccccc2)=C1c1ccccc1	·	·	·	·	53.7%	·
CCOCCCn1c(=O)c2ccccc2n2c(=S)[nH]nc12	0.8%	-5.9%	1.6%	3.9%	3.98µM*	-3.5
Nc1nc(N)c2cc(CNc3ccc(Cl)c(Cl)c3)ccc2n1	-2.3%	·	·	·	5.62µM*	-0.1
Cc1[nH]c2ccccc2c1C(c1ccc(O)cc1)c1c(C)[nH]c2ccccc12	·	·	·	·	14.1µM*	·
O=C(O)c1cccc(CN2CC(CNc3ccccc3)C3(C2)CN(c2ccccc2)C3)c1 (centres undefined)	·	·	·	·	13.1%[176 µM]	·
COc1ccc(CNC(=O)NCCc2c[nH]c3ccccc23)cc1	-0.8%	-6.7%	-0.5%	4.6%	0.0%	-0.7
O=C(NNC(=O)c1c2c(nc3ccccc13)CCCC2)c1ccccn1	·	·	·	·	5.6%	·
CC(=C1SC(=S)NC1=O)c1ccccc1	-3.0%	·	1.5%	·	?	-3.0
Cc1ccc(NC(=S)NCCC2=CCCCC2)cc1	4.5%	?	-2.1%	-0.3%	?	0.5
CCCC(=O)Nc1sc(Cc2ccccc2)c(C)c1C(N)=O	-0.1%	-2.6%	-0.5%	-2.8%	?	-2.0
CN1CC(=O)N(c2ccccc2)Cc2c1ncnc2N1CCC(O)CC1	·	·	·	·	42.1%	·
